Data as given in PubChem BioAssay.
The source made the active and inactive calls. Unless noted, how the calls were made is not given here.

Experiments:
[1] = kinase inhibitors against Plasmodium liver-stage infection, cell-based, known kinase inhibitor set, luminescence, hepatoma host viability (AID 624392); settings: Plasmodium liver stage in hepatoma cells, luciferase luminescence, concentration not given here; liver cell % of control: measured here: host liver cell viability; parasite % of control: stronger effect = lower value;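 further: infected cells incubated roughly two days before readout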
[2] = modulators of glucocorticoid suppression of NF-kB, cell-based, luciferase, IL-1B stimulus, dexamethasone (AID 624486); settings: NF-kB luciferase reporter, IL-1B + dexamethasone, luminescence; percent of negative control (+Dex): actives lie on both sides, concentration not given here; z-score: measured here: IL-1B alone, no Dex;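 on percent of negative control (+Dex): 100% = mean signal of vehicle control wells on the plate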
[3] = kinase inhibitors altering Pseudomonas killing of worms, whole organism (AID 651566);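 further: tested at 14 µM; sign flipped so higher z means a lower ratio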; settings: C. elegans killed by P. aeruginosa, survival ratio
[4] = activators of macrophage pro-inflammatory response, cell-based, murine, luminescence (AID 652131); settings: murine macrophage pro-inflammatory reporter, stronger effect = higher value
[5] = molecular target: Cellular tumor antigen p53 (Homo sapiens) (UniProt P04637); test: kinase inhibitors altering GFP-p53 stability in HPV16-positive cells, imaging, known kinase inhibitor set, EGFP/DsRed ratio (AID 1053116); settings: stronger effect = higher value; EGFP object count: measured here: GFP-p53 positive objects count;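 further: cells exposed to compounds for 24 h at 37 °C before reading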
Cellular tumor antigen p53 (Homo sapiens), sequence (P04637 whole entry, looked up): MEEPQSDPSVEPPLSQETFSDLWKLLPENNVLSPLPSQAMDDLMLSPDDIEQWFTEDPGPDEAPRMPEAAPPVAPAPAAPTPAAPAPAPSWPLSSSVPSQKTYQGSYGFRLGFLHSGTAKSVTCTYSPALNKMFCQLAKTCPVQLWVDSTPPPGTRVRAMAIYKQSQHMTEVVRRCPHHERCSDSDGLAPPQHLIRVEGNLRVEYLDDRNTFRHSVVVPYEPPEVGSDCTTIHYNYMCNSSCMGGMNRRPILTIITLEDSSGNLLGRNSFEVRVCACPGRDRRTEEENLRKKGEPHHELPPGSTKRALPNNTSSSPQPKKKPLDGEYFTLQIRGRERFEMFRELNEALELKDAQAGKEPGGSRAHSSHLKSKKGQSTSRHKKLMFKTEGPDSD

[6] = IRF3 reporter activation in THP-1 macrophages, cell-based, PMA-stimulated THP-1, luminescence (AID 1053176); settings: PMA-differentiated THP-1, IRF3 reporter luminescence; stronger effect = higher value
[7] = survival rescue of mitochondrial mutant cells in low glucose, primary screen, MELAS cybrids, Rieske KO mouse fibroblasts, CellTiter-Glo (AID 1508586;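 active means mean z-score across replicates of 1.96 or higher in either the MELAS or the Rieske mutant cell line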;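 further: z relative to plate mean and SD of compound and empty wells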)
[8] = MELAS cybrid survival, CellTiter-Glo 48 h, stronger effect = higher value
[9] = Rieske KO mouse fibroblast survival, CellTiter-Glo 72 h

Structure (SMILES)	liver cell % of control [1] [%]	parasite % of control [1]	percent of negative control (+Dex) [2]	z-score [2]	z-score [3]	z-score [4]	EGFP object count [5]	EGFP/DsRed ratio [5]	fraction signal [6]	z-score [7, 8]	z-score [7, 9]
Fc1ccc(Nc2nccc(-c3c(-c4ccc(C(F)(F)F)cc4)nn4ncccc34)n2)cc1F	121	125% (inactive)	94.5% (inactive)	0.25	0.135 (inactive)	-0.216 (inactive)	5.5	0.0976 (inactive)	0.008 (inactive)	-0.717 (inactive)	-0.174
Cc1ccc(NC(=O)c2ccnc(N3CCCC3)c2)cc1-c1ccc(C(=O)NCC2CC2)cc1	90.4	91.3% (inactive)	104% (inactive)	0.86	-0.79 (inactive)	-0.27 (inactive)	6	0.0951 (inactive)	-0.0005 (inactive)	-0.285 (inactive)	-0.118
CNC(=O)c1cncc(/C=C/c2ccccc2Cl)c1	165	16.8% (inactive)	109% (inactive)	0.82	-0.36 (inactive)	1.43 (inactive)	6.5	0.185 (inactive)	0.0005 (inactive)	1.56 (inactive)	-0.00226
O=S1CCN(Cc2ccc(-c3ccc4ncnc(Nc5ccc(OCc6ccccc6)c(Cl)c5)c4c3)o2)CC1	98.4	108% (inactive)	77% (inactive)	-0.87	0.67 (inactive)	1.11 (inactive)	5	0.0559 (inactive)	-0.0035 (inactive)	1.05 (inactive)	-0.081
COc1cc(Nc2nccc(-c3cnn4ncccc34)n2)cc(OC)c1	132	14.2% (inactive)	29% (active)	-7.79	0.5 (inactive)	-1.96 (inactive)	2.5	0.0482 (inactive)	-0.004 (inactive)	1.1 (inactive)	0.69
COc1ccc(-c2ccncc2)cc1C(N)=O	85.3	135% (inactive)	90% (inactive)	-0.52	0.46 (inactive)	0.337 (inactive)	4	0.12 (inactive)	-0.004 (inactive)	-0.169 (inactive)	-0.232
COc1cc(N2CCN(C(C)C)CC2)ccc1Nc1nc(Nc2cccc(F)c2C(=O)O)c2cc[nH]c2n1	115	124% (inactive)	100% (inactive)	-0.075	1.24 (inactive)	-0.341 (inactive)	4	0.0569 (inactive)	0.0115 (inactive)	-0.385 (inactive)	-0.236
CN(C)C(=O)O[C@@H]1CN[C@@H](C#Cc2cc3ncnc(Nc4ccc(OCc5cccc(F)c5)c(Cl)c4)c3s2)C1	108	112% (inactive)	87% (inactive)	-0.155	0.705 (inactive)	-0.722 (inactive)	4	0.0417 (inactive)	-0.0055 (inactive)	0.394 (inactive)	-0.329
CCN1CCC(CC(=O)Nc2n[nH]c3nc(-c4cccs4)c(Br)cc23)CC1	76.8	72.5% (inactive)	88% (inactive)	-0.195	0.735 (inactive)	-0.532 (inactive)	8.5	0.138 (inactive)	0.006 (inactive)	0.148 (inactive)	-0.143
CC(C)c1ccc(-c2cc(C3CNNC3c3ccccn3)ccn2)cc1 (stereo not drawn)	100	117% (inactive)	95.5% (inactive)	0.855	0.505 (inactive)	0.704 (inactive)	2	0.021 (inactive)	-0.0085 (inactive)	0.0399 (inactive)	-0.129
CN(C)CCOc1ccc(-c2cc(-c3ccc4c(c3)CC/C4=N/O)c(-c3ccncc3)o2)cc1	77.4	441% (inactive)	130% (inactive)	0.59	0.205 (inactive)	-0.386 (inactive)	48	1.74 (active)	0.045 (inactive)	0.463 (inactive)	-0.429
Fc1cccc(COc2ccc(Nc3ncncc3C#Cc3ccccc3)cc2Cl)c1	87.3	98% (inactive)	85.5% (inactive)	-0.815	1.36 (inactive)	-0.904 (inactive)	4	0.0412 (inactive)	-0.002 (inactive)	-0.0898 (inactive)	-0.226
Cc1ccc(Nc2ccnc(Nc3cccc(C(N)=O)c3)n2)cc1O	103	259% (inactive)	106% (inactive)	1.52	-0.32 (inactive)	-1.32 (inactive)	3	0.0254 (inactive)	-0.008 (inactive)	-0.195 (inactive)	0.472
Cc1cc(O)cc(C)c1/C=C/c1cncc(C(=O)N(C)C)c1	97.7	96.9% (inactive)	106% (inactive)	0.005	0.18 (inactive)	0.003 (inactive)	4.5	0.177 (inactive)	0.0095 (inactive)	-0.281 (inactive)	-0.0339
CC1=C(C(=O)Nc2ccc3[nH]ncc3c2)C(c2ccc(F)cc2)NC(=O)N1 (stereo not drawn)	105	158% (inactive)	100% (inactive)	0.22	0.64 (inactive)	-0.296 (inactive)	3.5	0.352 (inactive)	0.0035 (inactive)	0.62 (inactive)	-0.219
Nc1c(C(=O)c2cccc(OCCN3CCOCC3)c2)cnn1-c1ccc(F)cc1	121	47.9% (inactive)	100% (inactive)	0.485	–	–	4	0.127 (inactive)	-0.009 (inactive)	–	–
Cn1c(=O)c(-c2ccccc2Cl)cc2cnc(NC3CCOCC3)nc21	100	252% (inactive)	93% (inactive)	-0.175	–	–	1	0.00654 (inactive)	-0.0055 (inactive)	–	–
Cn1c(=O)c(Oc2ccc(F)cc2F)cc2cnc(NC(C)(C)CO)nc21	114	73.2% (inactive)	106% (inactive)	1.07	–	–	3	0.148 (inactive)	0.023 (inactive)	–	–
CN1CCN(c2ccc(Nc3nc(N)c(C(=O)c4ccc5c(c4)OCCO5)s3)cc2)CC1	108	46.7% (inactive)	138% (inactive)	3.58	–	–	4.5	0.151 (inactive)	-0.018 (inactive)	–	–
Cn1cc(C2=C(Sc3ccccc3)C(=O)NC2=O)c2ccccc21	92.3	50.7% (inactive)	99.5% (inactive)	0.02	–	–	2.5	0.0664 (inactive)	0.008 (inactive)	–	–
Cn1c(=O)c(Oc2cccc(F)c2)cc2cnc(NC3CCOCC3)nc21	112	65.8% (inactive)	101% (inactive)	0.78	–	–	4	0.127 (inactive)	0.0015 (inactive)	–	–
CC(c1ccccc1)C(C(=O)Nc1ccc(I)cc1F)N1C(=O)NC(c2ccc(OCC(O)CO)cc2)C1=O (stereo not drawn)	85.7	72.5% (inactive)	55% (active)	-3.5	–	–	5	0.306 (inactive)	0.0035 (inactive)	–	–
Cn1cc(C2=C(c3cn(C)c4c(N)cccc34)C(=O)NC2=O)c2ccccc21	92.4	40.1% (inactive)	108% (inactive)	-1.47	–	–	87.5	1.36 (active)	-0.003 (inactive)	–	–
Cn1cc(C2=C(c3cn(C)c4ccc(N)cc34)C(=O)NC2=O)c2ccccc21	95.1	36.7% (inactive)	98% (inactive)	0.385	–	–	11	0.25 (inactive)	-0.0115 (inactive)	–	–
COc1cc(Nc2ncc3c(C)nc(-c4cccc(C(F)(F)F)c4)n3n2)cc(OC)c1OC	91.6	120% (inactive)	59.5% (inactive)	-3.31	0.325 (inactive)	-0.389 (inactive)	11	0.172 (inactive)	0.005 (inactive)	1.04 (inactive)	0.168
CN1CCC(C(=O)NC2NNC3NNC(c4ccccc4)CC32)CC1 (stereo not drawn)	89.8	66% (inactive)	90.5% (inactive)	-0.385	-0.44 (inactive)	3.5 (inactive)	24	0.259 (inactive)	-0.0035 (inactive)	-0.114 (inactive)	-0.215
CC(Cn1ncnn1)Nc1ncc2cc(Oc3ccc(F)cc3F)c(=O)n(C)c2n1 (stereo not drawn)	111	71.1% (inactive)	101% (inactive)	0.455	–	–	1.5	0.0437 (inactive)	-0.003 (inactive)	–	–
Cn1cc(C2=C(c3cn(CCCCCSC(=N)N)c4ccccc34)C(=O)NC2=O)c2ccccc21	88.1	29.3% (inactive)	99.5% (inactive)	1.02	–	–	24.5	0.037 (inactive)	-0.007 (inactive)	–	–
COc1ccccc1C(=O)c1cnc(NC2CCN(S(C)(=O)=O)CC2)nc1N	100	96.6% (inactive)	85% (inactive)	-1.16	–	–	5	0.0796 (inactive)	0.0015 (inactive)	–	–
CC(=O)NC(Cc1ccc(OP(=O)(O)O)cc1)C(=O)NC1CCC(=O)N2CCCC(C(=O)NCc3ccc(O)cc3)N2C1=O (stereo not drawn)	107	44.4% (inactive)	94.5% (inactive)	0.215	–	–	6	0.202 (inactive)	-0.007 (inactive)	–	–
